Screens: PubChem BioAssay, National Center for Advancing Translational Sciences (NCATS)
Sm TGR block: blocks Schistosoma mansoni thioredoxin glutathione reductase; Q962Y6; purified TGR, DTNB reduction, TNB absorbance 405 nm; Potency, µM (highest dose often 114 µM), inactives show at the highest dose activity change, negative = inhibition, hits mostly inhibitors; 3% of 360,000 active; AID 485364; further: on the % scale 0 is the no-effect control and ±100 the full control effect; nearly all actives have a fitted effect of over 60% in size
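Kinetic colorimetric format: TGR-catalysed, NADPH-driven DTNB reduction monitored via TNB absorbance. Enzyme dispensed at 20 nM; compound exposure 15 min at room temperature before reaction start.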
AmpC detergent: AmpC beta-lactamase inhibition with detergent present; Potency, µM (titrated, usually from 114 µM), for inactives: top-dose activity change, negative = inhibition, actives largely listed as inhibitors; 0.041% of 370,000 active; AID 485294; AmpC hydrolysis of nitrocefin, absorbance 480 nm, 0.01% Triton; P00811;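 further: 0% = no-compound wells and -100% = no-enzyme wells; nearly all actives have a fitted effect of over 25% in size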
Target sequence (P00811 whole entry, looked up): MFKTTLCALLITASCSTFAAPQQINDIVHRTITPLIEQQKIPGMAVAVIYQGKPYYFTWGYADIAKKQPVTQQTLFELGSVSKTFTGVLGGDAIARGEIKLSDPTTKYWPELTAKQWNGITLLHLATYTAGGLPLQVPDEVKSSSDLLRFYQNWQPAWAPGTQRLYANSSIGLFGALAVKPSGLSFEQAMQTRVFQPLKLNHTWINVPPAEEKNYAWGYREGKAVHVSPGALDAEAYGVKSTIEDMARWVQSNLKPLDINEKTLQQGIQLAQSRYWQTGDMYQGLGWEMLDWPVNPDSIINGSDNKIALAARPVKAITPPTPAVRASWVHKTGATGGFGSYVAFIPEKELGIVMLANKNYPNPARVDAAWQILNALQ
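AmpC (5.3 nM in the dispensed reagent) in 20 mM phosphate pH 7.0 with 0.01% (detergent screen) or 0.0001% Triton X-100 was preincubated with compounds for 15 min at room temperature. Nitrocefin was then added from an 800 uM solution, and hydrolysis was followed at 480 nm.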
SARS PLpro yeast: inhibitors of SARS-CoV papain-like protease in yeast; S. cerevisiae expressing SARS-CoV PLpro, growth rescue; Potency, µM (series often up to 32.9 µM), for inactives: at the top dose activity, positive = growth rescue, hits mostly activators; 0.19% of 330,000 active; calls by dose curve; further: 0% is about no effect; nearly all actives have a fitted effect of over 55% in size
AmpC no deterg: blocks E. coli AmpC beta-lactamase in detergent-free assay | P00811 | AmpC nitrocefin hydrolysis, absorbance 480 nm, 0.0001% Triton | AID 485341 | 0.52% of 330,000 active | Potency, µM (top dose mostly 57.1 µM), without a hit: top-dose activity change, negative = inhibition, actives largely listed as inhibitors;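 further: plate controls were no compound for no effect and no enzyme for full effect; nearly all actives have a fitted effect of over 20% in size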
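AmpC (5.3 nM in the dispensed reagent) in 20 mM phosphate pH 7.0 with 0.01% (detergent screen) or 0.0001% Triton X-100 was preincubated with compounds for 15 min at room temperature. Nitrocefin was then added from an 800 uM solution, and hydrolysis was followed at 480 nm.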
Tb PYK inh: blocks Trypanosoma brucei pyruvate kinase. Q57TT1. 0.12% of 410,000 active. TbPYK enzyme, Kinase-Glo Plus ATP luminescence, 45 min. Potency, µM (highest dose often 76.8 µM), inactives show top-dose activity, negative = inhibition, usual class: inhibitors. AID 624173; further: on the % scale 0 is the no-effect control and ±100 the full control effect; nearly all actives have a fitted effect of over 50% in size
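Quantitative HTS: titrated library compounds versus trypanosomal pyruvate kinase in TEA buffer (pH 7.2) containing KCl, MgCl2, BSA and Tween-20. Reactions were initiated with ADP, 130 uM final. Kinase-Glo Plus luminescence was read after 45 min at RT.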
RE007 growth inh: less growth of the S. pombe RE007 Vpr strain; S. pombe RE007 Vpr strain, BacTiter-Glo ATP luminescence, 24 h; Potency, µM (doses to about 92.2 µM), for inactives: at the highest dose activity change, negative = less growth, usual class: inhibitors; 0.21% of 360,000 active; AID 651644; active means well fitted falling curve with a large enough effect; inconclusive means small, poorly fitted or top-dose-only effect; inactive means no such curve, though single readings can be large or run the other way; further: on the % scale 0 is the no-effect control and ±100 the full control effect; nearly all actives have a fitted effect of over 50% in size
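Fission yeast RE007 carrying one integrated HIV-1 vpr copy, seeded at OD 0.01 in PMG+AL medium with 23 nL pinned compound. Grown 24 h at 30 degrees; viability read by BacTiter-Glo luminescence after 5 min.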
* hit, by the source's call; u = inconclusive; x = not tested or not shown; [ ] = dose if it differs, or a comment. Rows were chosen to be rich in hits. Some 3.3% of all compounds tested hit in one or more screens of this group. Unless noted, the call rests on the fitted dose curve; in most records, active means well fitted curve in the direction sought with a large enough effect; inconclusive means small, poorly fitted or top-dose-only effect, or another doubt; inactive means no such curve, though single readings can be large; an effect the other way counts as inactive or inconclusive. Potency means the concentration at half of the fitted maximal effect.

SMILES	Sm TGR block	AmpC detergent	SARS PLpro yeast	AmpC no deterg	Tb PYK inh	RE007 growth inh
O=C(NNS(=O)(=O)c1cccc(Cl)c1)c1cc(-c2ccc(F)cc2)nc2ccccc12	1%	-9%	0%	13µM*	8%	2%
COc1c(Cl)cnn(-c2ccccc2)c1=O	-8%	-12%	2%	-15%	-11%	6%
O=C(NCc1ccccc1F)c1cc(=O)[nH]c2ccccc12	-9%	-12%	-5%	-12%	-3%	-3%
COc1ccc2c(C)nc(Nc3nc(C)c(C)c(=O)[nH]3)nc2c1	12%	-12%	1%	-14%	0%	1%
CCCSc1nc(O)c(C(c2ccc(OC)c(O)c2)c2c(O)nc(SCCC)n(C)c2=O)c(=O)n1C	13µM*	-1%	3%	u	-13%	11%
O=C(N/N=C/C1=C(N2CCOCC2)C(=C\c2ccccc2)/CC1)Nc1ccccc1	-6%	1%	4%	-23%	9%	-11%
Cc1cc(C2=NNC(=NC3CC3)SC2)c(C)n1Cc1ccco1	-9%	2%	10µM*	13%	-39%	-3%
CCOc1ccc(CNS(=O)(=O)c2cc3c(cc2C)NC(=O)CO3)cc1OC	0%	-6%	x	x	-12%[15.4 µM]	x
CCCSC1=N/C(=C\C=C\c2ccco2)C(=O)S1	32µM*	-7%	-24%	-13%	-10%	-12%
Cc1cc2c(cc1S(=O)(=O)Nc1ccc(C(C)C)cc1)OCCN2C	5%	13%	5%	-36%	-2%	x
O=c1c2oc3ccccc3c2n(Cc2cccc(F)c2)c(=O)n1Cc1ccc2c(c1)OCO2	1%	17%	x	x	1%	x
COc1cc2c(cc1OC)C1=C(C#N)CCC(=NC(=O)c3ccco3)N1CC2	x	-2%	0%	-15%	1%	-15%
C=CCOC(=O)C1=C(C)NC(C)=C(C(=O)OCC=C)C1c1ccc(C)o1	16µM*	-8%	-6%	48%	11%	1%
N#Cc1ccc2c(c1)NC(=O)C1CCCN21 (stereo not drawn)	20µM*	2%	-1%	-42%	-4%	5%
S=C(c1ccc(-c2ccc(Cl)c(Cl)c2)o1)N1CCOCC1	45µM*	-14%	-14%	-32%	u	-15%
Cc1ccc(NC(=O)/C(C#N)=C/c2ccccc2Cl)cc1C	-7%	-4%	x	x	4%	x
Cc1ccc(SC(=O)c2c(C)noc2-c2cc(C)on2)cc1	7.9µM*	2%	-2%	-8%	3%	-23%
CC(C)c1nnc(NC(=O)CCS(=O)(=O)c2ccccc2)s1	18µM*	2%	2%	-11%	0%	5%
O=C(Nc1ccccc1)Oc1ccccc1	6%	-7%	0%	-8%	4%	-6%
Cc1cc(C)n2nc(S(=O)(=O)N(CC(C)C)CC(C)C)nc2n1	2%	u	-4%	10µM*	-2%	0%
O=C1C=CC(=Nc2ccc3c(c2)Cc2ccccc2-3)O1	x	x	x	x	-1%	28µM*
CCOc1ccc(N2C(=O)C3CC(C)=C(C)CC3C2=O)c([N+](=O)[O-])c1 (stereo not drawn)	20µM*	u	2%	21%	-5%	-17%
CCOc1ccc(CCNC(=O)CCCc2nnc3n(CC)c(=O)c4sccc4n23)cc1OCC	3%	u	x	x	1%	x
O=C(C1=C(O)C(=O)N(CCN2CCOCC2)C1c1ccco1)c1cc2ccccc2o1 (stereo not drawn)	22µM*	0%	-1%	-18%	1%	3%
COc1ccc2c(C)nc(Nc3nc(C)cc(C)n3)nc2c1	11µM*	-8%	10%	-18%	u	3%
SMILES	Sm TGR block	AmpC detergent	SARS PLpro yeast	AmpC no deterg	Tb PYK inh	RE007 growth inh
Cc1ccc(N2C(=O)C3C4C=CC(C4)C3C2=O)cc1C (stereo not drawn)	-4%	0%	-3%	-15%	2%	-1%
CN(CC1CCOCC1)C(=O)CC1C(=O)NCCN1Cc1cccc(Oc2ccccc2)c1 (stereo not drawn)	40µM*	-3%	1%	156%	0%	8%
O=C(CCCC(=O)OCC(=O)c1ccc(F)cc1)Nc1cc(C(F)(F)F)ccc1Cl	0%	5%	4%	-2%	-6%	u
COCCCNC(=O)C(=O)NCCCOC(C)C	1%	1%	0%	0.28µM*	2%	0%
C=CCn1c(C)cc(C(=O)Cn2ncc(Cl)c(Cl)c2=O)c1C	40µM*	u	-29%	-17%	-18%	-16%
CCC(=O)N1CCc2cc(Br)cc(S(=O)(=O)NCc3ccco3)c21	35µM*	3%	-5%	-20%	0%	10%
Cc1cccc(N2C(=O)NC(=O)/C(=C\c3ccc(N4CCOCC4)cc3)C2=O)c1	u	-16%	0%	-31%	u	-1%
C=CCNC(=S)Nc1cccc([N+](=O)[O-])c1	32µM*	2%	6%	13%	-4%	x
COc1ccc2nc(Nc3nc4cc5c(cc4s3)OCO5)sc2c1	-19%	2%	-21%	22µM*	-13%	-20%
Cc1ccccc1NC(=O)C1CCCN(S(=O)(=O)c2cccc3cccnc23)C1 (stereo not drawn)	2%	u	3%	5µM*	1%	-6%
Oc1ccc(/C=N/NC(=S)Nc2cccnc2)c(O)c1	-17%	-13%	u	-29%	-29%	4%
CC(C)c1ccc(N2C(=O)NC(=O)/C(=C\C=C\c3ccco3)C2=O)cc1	u	u	3%	u	-13%	39%
COc1cccc(Cn2c(=O)n(CC3CCC(C(=O)N4CCCCC4)CC3)c(=O)c3sccc32)c1 (stereo not drawn)	1%	15%	x	x	2%	x
c1ccc2c(c1)-c1cccc3cccc-2c13	-2%	-3%	5%	-11%	1%	-4%
CCOc1ccc(N2C(=O)CC(Sc3nnnn3-c3ccccc3)C2=O)cc1 (stereo not drawn)	10µM*	-14%	-4%	3%	-28%	32µM*
Cc1nc2ccccc2c(=O)n1/N=C/c1ccc(O)c(O)c1O	45µM*	u	-2%	-38%	-26%	x
CCOC(=O)C1CCN(C2=NC(=O)/C(=C/c3ccc(Cl)cc3)S2)CC1	-14%	-9%	-3%	113%	-4%	-18%
CCOP(=O)(OCC)/C(C#N)=C/c1ccoc1	45µM*	-8%	-3%	-1%	-23%	2%
C=CCOc1ccc2c(c1)CCC1C2CCC2(C)C(O)C(O)CC12 (stereo not drawn)	x	x	x	x	-11%	u
C[C@]12CC[C@@H]3c4ccc(O[C@@H]5O[C@H](C(=O)O)[C@@H](O)[C@H](O)[C@H]5O)cc4CC[C@H]3[C@@H]1C[C@@H](O)[C@@H]2O	40µM*	-6%	1%	-7%	-8%	11%[18.4 µM]
